Results reported in article PMC12820563, “FoxP3 forms a head-to-head dimer in vivo and stabilizes its multimerization on adjacent microsatellites”.
Over roughly 16,000 sequences, “rpm ratio (pull-down/input)” has its median near 0.94; the highest 2% begin near 1.7. The sample holds the highest values, similar sequences and a random draw of the others, so the mix is not that of the screen.

These sequences were tested against T1, MBP-FoxP1dN (Mus musculus, UniProt P58462 326-579) (assay: PD-seq (MBP pull-down with sequencing); 20 mM Tris-HCl pH 7.5, 100 mM NaCl, 1.5 mM MgCl2, 0.4 uM protein, 0.1 uM dsDNA library, 30 min, room temperature, amylose pull-down; high values mean tight binding). Details: protein: recombinant; tags: His6-MBP; chain copies: 2; dsDNA, one strand shown.
T1 sequence: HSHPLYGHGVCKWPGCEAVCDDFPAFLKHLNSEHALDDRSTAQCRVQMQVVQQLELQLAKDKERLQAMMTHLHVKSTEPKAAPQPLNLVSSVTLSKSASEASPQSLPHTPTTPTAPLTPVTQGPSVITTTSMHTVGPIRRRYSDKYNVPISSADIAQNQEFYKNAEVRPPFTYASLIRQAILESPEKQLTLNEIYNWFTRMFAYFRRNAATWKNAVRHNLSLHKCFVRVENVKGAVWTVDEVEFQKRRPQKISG
In short: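 Amylose resin was used to capture complexes formed during 30 min at room temperature in Tris pH 7.5 buffer with NaCl and MgCl2 between 0.4 µM His6-MBP-tagged mouse FoxP3 or FoxP1 fragment lacking the N-terminus, expressed in E. coli, and 0.1 µM Klenow-filled double-stranded degenerate DNA library. After three washes, the DNA was released with proteinase K, barcoded by PCR and sequenced on Illumina. Binding is pooled-replicate reads-per-million enrichment, pull-down over input.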
For “GATGATTGTTCTCCCAGCTGATGAATTGATAAAATCGAGTAAACAAATTTTCCTAATCTTTCTGTTCAAGCGCCATCTAC”, the binding signal was 1.14 RPM ratio (pull-down/input).
With “GATGATTGTTCTCCCAGCTGATGAATTGTGTTGTTCGAGTAAACAAATTTTCCTAATCTTTCTGTTCAAGCGCCATCTAC” the binding signal was 2.69 RPM ratio (pull-down/input).
In the case of “GATGATTGTTCTCCCAGCTGATGAATTGTTGCTTTCGAGTAAACAAATTTTCCTAATCTTTCTGTTCAAGCGCCATCTAC”, the binding signal is reported as 2.12 RPM ratio (pull-down/input).
With “GATGATTGTTCTCCCAGCTGATGAATTTTATGAATCGAGTAAACAAATTTTCCTAATCTTTCTGTTCAAGCGCCATCTAC” the binding signal was 0.942 RPM ratio (pull-down/input).
With “GATGATTGTTCTCCCAGCTGATGAATTTATGTCGTCGAGTAAACAAATTTTCCTAATCTTTCTGTTCAAGCGCCATCTAC” the binding signal was 1.14 RPM ratio (pull-down/input).
With “GATGATTGTTCTCCCAGCTGATGAATTAACAGACTCGAGTAAACAAATTTTCCTAATCTTTCTGTTCAAGCGCCATCTAC” the binding signal was 0.866 RPM ratio (pull-down/input).
For “GATGATTGTTCTCCCAGCTGATGAATTAATTCCTTCGAGTAAACAAATTTTCCTAATCTTTCTGTTCAAGCGCCATCTAC”, the binding signal was 0.955 RPM ratio (pull-down/input).
For “GATGATTGTTCTCCCAGCTGATGAATTCTCATGTTCGAGTAAACAAATTTTCCTAATCTTTCTGTTCAAGCGCCATCTAC”, the binding signal was 0.861 RPM ratio (pull-down/input).
With “GATGATTGTTCTCCCAGCTGATGAATTAGGTGATTCGAGTAAACAAATTTTCCTAATCTTTCTGTTCAAGCGCCATCTAC” the binding signal was 1.06 RPM ratio (pull-down/input).
For “GATGATTGTTCTCCCAGCTGATGAATTGTTTGTCTCGAGTAAACAAATTTTCCTAATCTTTCTGTTCAAGCGCCATCTAC”, the binding signal was 2.6 RPM ratio (pull-down/input).
In the case of “GATGATTGTTCTCCCAGCTGATGAATTTTGCTTTTCGAGTAAACAAATTTTCCTAATCTTTCTGTTCAAGCGCCATCTAC”, the binding signal is reported as 1.49 RPM ratio (pull-down/input).
For “GATGATTGTTCTCCCAGCTGATGAATTTTTCTTGTCGAGTAAACAAATTTTCCTAATCTTTCTGTTCAAGCGCCATCTAC”, the binding signal was 1.1 RPM ratio (pull-down/input).
For “GATGATTGTTCTCCCAGCTGATGAATTTATTATGTCGAGTAAACAAATTTTCCTAATCTTTCTGTTCAAGCGCCATCTAC”, the binding signal was 1.4 RPM ratio (pull-down/input).
For “GATGATTGTTCTCCCAGCTGATGAATTACTACCATCGAGTAAACAAATTTTCCTAATCTTTCTGTTCAAGCGCCATCTAC”, the binding signal was 1.13 RPM ratio (pull-down/input).
In the case of “GATGATTGTTCTCCCAGCTGATGAATTATAAGTATCGAGTAAACAAATTTTCCTAATCTTTCTGTTCAAGCGCCATCTAC”, the binding signal is reported as 1.19 RPM ratio (pull-down/input).
With “GATGATTGTTCTCCCAGCTGATGAATTGTGTTGATCGAGTAAACAAATTTTCCTAATCTTTCTGTTCAAGCGCCATCTAC” the binding signal was 2.46 RPM ratio (pull-down/input).
For “GATGATTGTTCTCCCAGCTGATGAATTTATGTTTTCGAGTAAACAAATTTTCCTAATCTTTCTGTTCAAGCGCCATCTAC”, the binding signal was 2.76 RPM ratio (pull-down/input).
In the case of “GATGATTGTTCTCCCAGCTGATGAATTACCAACATCGAGTAAACAAATTTTCCTAATCTTTCTGTTCAAGCGCCATCTAC”, the binding signal is reported as 1.94 RPM ratio (pull-down/input).
For “GATGATTGTTCTCCCAGCTGATGAATTTTTTATGTCGAGTAAACAAATTTTCCTAATCTTTCTGTTCAAGCGCCATCTAC”, the binding signal was 1.04 RPM ratio (pull-down/input).
In the case of “GATGATTGTTCTCCCAGCTGATGAATTGTGGGAATCGAGTAAACAAATTTTCCTAATCTTTCTGTTCAAGCGCCATCTAC”, the binding signal is reported as 1.08 RPM ratio (pull-down/input).
With “GATGATTGTTCTCCCAGCTGATGAATTTGTTTTCTCGAGTAAACAAATTTTCCTAATCTTTCTGTTCAAGCGCCATCTAC” the binding signal was 2.32 RPM ratio (pull-down/input).
For “GATGATTGTTCTCCCAGCTGATGAATTCGAAGGATCGAGTAAACAAATTTTCCTAATCTTTCTGTTCAAGCGCCATCTAC”, the binding signal was 0.845 RPM ratio (pull-down/input).
With “GATGATTGTTCTCCCAGCTGATGAATTCTAATAGTCGAGTAAACAAATTTTCCTAATCTTTCTGTTCAAGCGCCATCTAC” the binding signal was 0.905 RPM ratio (pull-down/input).
“GATGATTGTTCTCCCAGCTGATGAATTGTATTACTCGAGTAAACAAATTTTCCTAATCTTTCTGTTCAAGCGCCATCTAC” was tested, and the binding signal was 1.24 RPM ratio (pull-down/input).
“GATGATTGTTCTCCCAGCTGATGAATTTTTTAGGTCGAGTAAACAAATTTTCCTAATCTTTCTGTTCAAGCGCCATCTAC” was tested, and the binding signal was 0.925 RPM ratio (pull-down/input).
With “GATGATTGTTCTCCCAGCTGATGAATTACATATATCGAGTAAACAAATTTTCCTAATCTTTCTGTTCAAGCGCCATCTAC” the binding signal was 1.34 RPM ratio (pull-down/input).
With “GATGATTGTTCTCCCAGCTGATGAATTTATGTAATCGAGTAAACAAATTTTCCTAATCTTTCTGTTCAAGCGCCATCTAC” the binding signal was 1.95 RPM ratio (pull-down/input).
“GATGATTGTTCTCCCAGCTGATGAATTGTTTTGATCGAGTAAACAAATTTTCCTAATCTTTCTGTTCAAGCGCCATCTAC” was tested, and the binding signal was 2.01 RPM ratio (pull-down/input).
In the case of “GATGATTGTTCTCCCAGCTGATGAATTAACGCGGTCGAGTAAACAAATTTTCCTAATCTTTCTGTTCAAGCGCCATCTAC”, the binding signal is reported as 0.904 RPM ratio (pull-down/input).
With “GATGATTGTTCTCCCAGCTGATGAATTTTGTACTTCGAGTAAACAAATTTTCCTAATCTTTCTGTTCAAGCGCCATCTAC” the binding signal was 0.97 RPM ratio (pull-down/input).
“GATGATTGTTCTCCCAGCTGATGAATTTGGTGTGTCGAGTAAACAAATTTTCCTAATCTTTCTGTTCAAGCGCCATCTAC” was tested, and the binding signal was 1 RPM ratio (pull-down/input).
With “GATGATTGTTCTCCCAGCTGATGAATTAATGTCCTCGAGTAAACAAATTTTCCTAATCTTTCTGTTCAAGCGCCATCTAC” the binding signal was 0.913 RPM ratio (pull-down/input).
For “GATGATTGTTCTCCCAGCTGATGAATTGTATCAATCGAGTAAACAAATTTTCCTAATCTTTCTGTTCAAGCGCCATCTAC”, the binding signal was 1.25 RPM ratio (pull-down/input).
“GATGATTGTTCTCCCAGCTGATGAATTTGGTATATCGAGTAAACAAATTTTCCTAATCTTTCTGTTCAAGCGCCATCTAC” was tested, and the binding signal was 1.23 RPM ratio (pull-down/input).
“GATGATTGTTCTCCCAGCTGATGAATTTTTGTTGTCGAGTAAACAAATTTTCCTAATCTTTCTGTTCAAGCGCCATCTAC” was tested, and the binding signal was 2.85 RPM ratio (pull-down/input).
With “GATGATTGTTCTCCCAGCTGATGAATTAAATGTTTCGAGTAAACAAATTTTCCTAATCTTTCTGTTCAAGCGCCATCTAC” the binding signal was 1.3 RPM ratio (pull-down/input).
For “GATGATTGTTCTCCCAGCTGATGAATTTATTACATCGAGTAAACAAATTTTCCTAATCTTTCTGTTCAAGCGCCATCTAC”, the binding signal was 1.21 RPM ratio (pull-down/input).
“GATGATTGTTCTCCCAGCTGATGAATTGCGCCCCTCGAGTAAACAAATTTTCCTAATCTTTCTGTTCAAGCGCCATCTAC” was tested, and the binding signal was 0.966 RPM ratio (pull-down/input).
With “GATGATTGTTCTCCCAGCTGATGAATTATATCAATCGAGTAAACAAATTTTCCTAATCTTTCTGTTCAAGCGCCATCTAC” the binding signal was 1.16 RPM ratio (pull-down/input).
With “GATGATTGTTCTCCCAGCTGATGAATTACATAAATCGAGTAAACAAATTTTCCTAATCTTTCTGTTCAAGCGCCATCTAC” the binding signal was 1.64 RPM ratio (pull-down/input).
